According to the supplement of paper PMC3334620:
Over roughly 33,000 sequences, “E-score (-0.5 to 0.5)” has its median near -0.043; the highest 2% begin near 0.37. The full list was thinned out, with the highest values kept by preference.

The sequences below were run against T1, Upc2 (UniProt Q12151) (assay: PBM E-score (8-mer binding enrichment) (E-score (-0.5 to 0.5)); higher = stronger / more preferred TF binding). Conditions: protein concentration: 200 nM; construct: GST-full length.
T1 sequence: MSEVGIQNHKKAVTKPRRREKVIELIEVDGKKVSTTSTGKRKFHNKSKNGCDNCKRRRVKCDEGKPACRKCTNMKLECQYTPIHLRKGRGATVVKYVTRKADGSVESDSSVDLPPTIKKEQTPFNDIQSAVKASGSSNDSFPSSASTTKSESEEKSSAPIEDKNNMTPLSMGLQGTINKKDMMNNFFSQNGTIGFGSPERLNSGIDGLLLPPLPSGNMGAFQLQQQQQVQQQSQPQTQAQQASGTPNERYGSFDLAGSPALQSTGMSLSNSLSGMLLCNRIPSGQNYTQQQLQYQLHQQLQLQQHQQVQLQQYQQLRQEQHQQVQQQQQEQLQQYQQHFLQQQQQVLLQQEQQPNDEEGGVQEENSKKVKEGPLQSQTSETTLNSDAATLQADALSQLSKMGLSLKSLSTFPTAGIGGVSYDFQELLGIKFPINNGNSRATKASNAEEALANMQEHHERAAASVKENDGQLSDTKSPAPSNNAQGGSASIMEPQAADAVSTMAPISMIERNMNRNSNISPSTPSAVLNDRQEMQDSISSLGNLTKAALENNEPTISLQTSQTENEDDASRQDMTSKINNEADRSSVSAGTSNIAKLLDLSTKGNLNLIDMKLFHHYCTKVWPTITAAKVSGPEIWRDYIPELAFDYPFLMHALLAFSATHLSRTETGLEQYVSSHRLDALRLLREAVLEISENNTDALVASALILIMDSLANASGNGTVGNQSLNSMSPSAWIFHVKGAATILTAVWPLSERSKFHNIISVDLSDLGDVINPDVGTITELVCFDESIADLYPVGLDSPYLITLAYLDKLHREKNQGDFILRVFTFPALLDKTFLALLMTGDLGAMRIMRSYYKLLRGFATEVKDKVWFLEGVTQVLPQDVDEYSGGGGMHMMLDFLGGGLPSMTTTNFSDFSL
Method: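 Universal 'all 10-mer' protein binding microarrays (Agilent AMADID 015681) probed with GST-tagged S. cerevisiae TFs (full-length or DBD) made by in vitro transcription/translation (PURExpress), about 100-200 nM. Bound TF was detected with fluorescent anti-GST. Each ungapped 8-mer (which stands for itself and its reverse complement) is scored by the PBM enrichment score (E-score), a modified Wilcoxon-Mann-Whitney statistic from -0.5 to +0.5, computed with the Universal PBM Analysis Suite. Scale: above 0.35 generally sequence-specific binding.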

Sequence	PBM E-score
CGTATGTC	0.353
GGTACACC	0.0641
GGGTCGGA	0.0691
ACGAGTTC	0.342
AACGACCG	0.403
GTTTCGAA	0.0998
CCGCATAA	0.121
CCTGGGAC	-0.25
TATTCACA	0.101
AATACGAG	0.457
CGGGTACG	0.43
AGTATACA	0.149
AGAATAGA	-0.17
TAATGTAA	-0.0142
CACCCTTC	-0.0111
CACGACGC	0.0689
ACAAGACT	-0.00931
ACGAAACG	0.403
AGTCAAGG	-0.208
CAGATACG	0.375
GATACGGC	0.324
ACGTAACA	-0.0115
CGACCGTC	-0.0557
GAATCTAA	0.111

Sequence	PBM E-score
AACGAACC	0.427
GGGAGCAA	-0.11
AGTTAGCA	-0.0102
AGGGCTAC	-0.113
ACATTCGA	0.0307
GGTTACCA	0.156
AAAGCATC	0.0386
ACTGTACA	0.133
GTGTCGCA	0.0927
CATACCGC	0.00223
GGTCGTCA	-0.0836
CCATCGAC	-0.247
CACGATAG	-0.187
TCTCACCA	-0.14
CGGACGAC	-0.21
CGCTAGAC	-0.0752
GAATACGC	0.175
CGGTACGA	0.474
GGCTACTA	-0.0652
ATCGATCA	0.0619
ATCTTACA	0.0167
TATCCATA	0.2
AGCGACGA	0.185
AGAATAGC	-0.229

Sequence	PBM E-score
TGTCGACA	0.063
AGTCGCTC	0.0535
CTAAGCTA	0.015
GTCTCGGA	0.162
CGTATAAA	0.477
ACAAGGTA	0.104
GTAACCGA	0.322
ATCGATAG	-0.0178
ACACGACC	0.154
AACACCTT	0.0752
CGTATGTA	0.387
AACGAAGG	0.401
CGTTCCGC	0.385
CCGGAACG	0.376
CACTGTGC	-0.118
AGCCAAAA	-0.178
GGACGACA	-0.266
AACGACGT	0.408
CGAACAAA	0.183
CTTTACGA	0.471
ACCAAACA	0.208
CCGAGAAC	0.117
ATCCAGCG	-0.0436
CCCAAACG	0.431

Sequence	PBM E-score
ACGTACCG	0.272
CATCTAGA	0.0683
CTTACAGC	-0.0579
CACCACGC	-0.221
GGTCGTTA	0.358
AAGATGCC	0.00959
CTCTACGA	0.409
CGTATGCA	0.377
ACCCGTAT	0.396
AACGACAT	0.432
ATTACGAC	0.348
CCGTCGAA	0.0446
CCAGTACA	-0.157
CATACGCA	0.313
GCGTAAAC	0.352
CGCTATTC	0.102
ACACAGCG	0.104
CCTCGTCG	0.195
ACTCGTAT	0.483
CTACCACA	-0.234
CGTAAAAC	0.389
CCGTGGCC	-0.206
